Laboratory results taken from PubChem BioAssay (NCATS).
Values joined by “and” are separate entries in the source; they are usually repeats but may differ in a detail not shown here. Identical values can stand only once. Inconclusive results are not listed. Unmarked numbers belong to inactive results. Active and inactive are the calls of the source. Calls follow the shape of the dose curve; as a rule, active = well fitted cell-killing curve with a large enough effect; inconclusive = small, poorly fitted or top-dose-only effect; inactive = no such curve, though single readings can be large or run the other way.

Assay: qHTS of pediatric cancer cell lines to identify multiple opportunities for drug repurposing: Primary screen for LAN-5 cells (AID 1347100)
Conditions: LAN-5 neuroblastoma viability, CellTiter-Glo luminescence, 48 h; series mostly up to 46 µM; activity change, negative = cytotoxic: at the top concentration
Description: Drug repurposing or repositioning has been offered as a strategy for drug development in oncology programs. This approach has special potential for childhood cancers and other rare or orphan diseases, where the expected return on new drug development has been a disincentive to pharmaceuticals.
In this project we exploit the poly-pharmacology of drugs to discover new indications via phenotypic screening of a panel of 19 well-characterized cell lines derived from solid tumors seen in children and adolescents. The goal is to identify approved drugs with previously unrecognized anticancer properties that has the potential to reveal new mechanisms and biological processes involved in carcinogenesis or drug resistance. We employed a titration-based paradigm (quantitative high-throughput screening or qHTS), where all compounds were tested at multiple concentrations for their effect on cell viability. Concentration-response curves (CRCs) were derived directly from the primary screen, and both potency and efficacy values were used to identify compounds with robust bioactivity profiles. We screened the NIH Chemical Genomics Center (NCGC) Pharmaceutical Collection (NPC) and Mechanism Interrogation Plate (MIPE) small molecule collections of approved and investigational compounds against these cell lines; and measured metabolically active cells after 48 hours of compound treatment as a proxy for cell viability.
Assay Submitter: Nathalia J. Martinez, National Center for Advancing Translational Sciences, National Institutes of Health, Rockville, MD, USA; email: natalia.martinez@nih.gov
[1] Shen, M et al. Quantitative high-throughput phenotypic screening of pediatric cancer cell lines identifies multiple opportunities for drug repurposing. Oncotarget 2017 Dec 19;9(4):4758-4772. PMID 29435139.
The cells were obtained from University of North Carolina (UNC), Pediatric Preclinical Testing Program (PPT), and Coriell Institute (CI).
qHTS cell viability assay:
Cells were assayed in growth media at a density of 500-1,000 cells/well. Five microliters of cells were dispensed into 1,536-well, white, solid-bottom, TC-treated plates (Greiner Bio One) using a multidrop dispenser and incubated at 37 degrees C, 5% CO2, under a humidified atmosphere for 5 hours. Twenty-three nanoliters of compounds and controls (neutral control DMSO or positive control bortezomib at final concentration of 2.3 µM) were subsequently transferred by Kalypsys pintool. For primary screens, the MIPE collection was tested at 11-point dilutions (final concentrations range from 0.78 nM to 46 µM) and the NPC collection at 8-point dilutions (final concentrations range from 0.59 nM to 46 µM). Compounds tested in follow-up screens were assayed at 11-point dilutions. Cells were incubated for 48 hours, followed by addition of 3 µL of CellTiter-Glo (Promega). After a 15 min incubation at room temperature, samples were analyzed for luminescence intensity using a ViewLux High-throughput CCD imager equipped with clear filters.
Potency is read from the fitted curve at half-maximal effect.

Structure (SMILES) | Potency | activity change, negative = cytotoxic [%]
Cc1nc(N)sc1-c1ccnc(Nc2ccc(N3CCOCC3)cc2)n1 | 0.332 µM (active) | 
COCCOC(=O)C1=C(C)NC2=C(C(=O)CC(c3ccccc3OC)C2)C1c1cccc(O)c1 (stereo not given) | 13.2 µM (active) | 
O=C(CCCCCCC(=O)Nc1ccccc1)NO | 1 nM (active) and 1.32 µM (active) | 
CC(C)(C)c1cc(C(=O)O)c(NC(=O)Nc2ccc3[nH]ncc3c2)s1 |  | 1.23
C[N+](C)(C)CCCCCC[N+](C)(C)C |  | 18.5
CC1(C)CCC(CN2CCN(c3ccc(C(=O)NS(=O)(=O)c4ccc(NCC5CCOCC5)c([N+](=O)[O-])c4)c(Oc4cnc5[nH]ccc5c4)c3)CC2)=C(c2ccc(Cl)cc2)C1 | 1.05 µM (active) | 
CC(C)C(=O)Oc1ccc(CO)cc1[C@H](CCN(C(C)C)C(C)C)c1ccccc1 |  | -28.1
CC(C)NCC(O)COc1cccc2[nH]ccc12 (stereo not given) |  | -14.8
O=C1NC(=O)C(=Cc2ccc(-c3ccc(F)cc3)o2)S1 |  | -11.8
c1ccc2c(Cc3c[nH]c4ccccc34)c[nH]c2c1 | 23.5 µM (active) | 
COc1ccc(-c2coc3cc(O)cc(O)c3c2=O)cc1 |  | -2.75
O=c1cc(-c2ccc(O)cc2)oc2cc(O)cc(O)c12 | 3.32 µM (active) | 
CC(C)(C)Cn1c(N)nc2ccc(-c3[nH]c(C(C)(C)C)nc3-c3ccc(F)cc3)nc21 |  | -12.6
COc1ccccc1N1CCN(CCCNc2cc(=O)n(C)c(=O)n2C)CC1 |  | 18.3
O=C1C[C@@H](c2ccc(O)cc2)Oc2cc(O)cc(O)c21 |  | 6.22
NC[C@@H]1O[C@@H](O[C@H]2[C@@H](O)[C@H](O[C@@H]3[C@@H](O)[C@@H](N)C[C@H](N)[C@H]3O[C@H]3O[C@H](CN)[C@@H](O)[C@@H](O)[C@H]3N)O[C@H]2CO)[C@H](N)[C@@H](O)[C@@H]1O |  | 1.52
O=C1c2c(O)cc(O)cc2O[C@H](c2cc(O)c(O)c(O)c2)[C@H]1O | 26.4 µM (active) | 
CCN(CC)CCOC(=O)c1ccc(N)cc1 |  | 28.3
CCCNC(=O)NS(=O)(=O)c1ccc(Cl)cc1 |  | 4.51
CO[C@H]1C[C@@H]2CC[C@@H](C)[C@@](O)(O2)C(=O)C(=O)N2CCCC[C@@H]2C(=O)O[C@H]([C@H](C)C[C@@H]2CC[C@H](OC(=O)C(C)(CO)CO)[C@H](OC)C2)CC(=O)[C@H](C)C=C(C)[C@@H](O)[C@@H](OC)C(=O)[C@H](C)C[C@H](C)C=CC=CC=C1C | 20.9 µM (active) | 

Structure (SMILES) | Potency | activity change, negative = cytotoxic [%]
O=C(NCc1ccccc1)c1csc(Nc2ccncn2)n1 | 13.2 µM (active) | 
CC1(C)Cc2c(sc(NC(=S)NC(=O)c3ccccc3)c2C(=O)O)CO1 |  | 4.63
COC(=O)N[C@H](C(=O)N1CCC[C@@H]1c1ncc(-c2ccc(-c3ccc(-c4cnc([C@@H]5CCCN5C(=O)[C@@H](NC(=O)OC)C(C)C)[nH]4)cc3)cc2)[nH]1)C(C)C | 26.4 µM (active) | 
CC1(C)S[C@H]2[C@H](NC(=O)[C@@H](N)c3ccc(O)cc3)C(=O)N2[C@@H]1C(=O)O | 3.72 µM (active) | 
Clc1ccc(Cn2c(CN3CCCC3)nc3ccccc32)cc1 |  | -18.4
Cn1c(N2CCCCS2(=O)=O)nc(C(=O)NCc2ccc(F)cc2)c(O)c1=O |  | 10.1
O=C(NCCN1CCOCC1)c1ccc(Cl)cc1 |  | 11.1
COc1ccc(-c2oc3c(CC=C(C)C)c(OC4O[C@H](CO)[C@@H](O)[C@H](O)[C@@H]4O)cc(O)c3c(=O)c2OC2O[C@@H](C)[C@H](O)[C@@H](O)[C@@H]2O)cc1 (stereo not given in full) | 23.5 µM (active) | 
COc1ccc2c(Oc3ccc(NC(=O)c4c(C)n(CC(C)(C)O)n(-c5ccccc5)c4=O)nc3)ccnc2c1 |  | -20.8
NC1CCC(Nc2nc(Nc3ccc(C(=O)N4CCCCC4)cc3)c3ncn(-c4cccc(F)c4)c3n2)CC1 (stereo not given) |  | -7.71
CC(C)(C)COc1ccc(-n2cc(C(=O)O)cn2)cc1C#N |  | -0.0628
CC(C)=CC[C@@H](O)C1=CC(=O)c2c(O)ccc(O)c2C1=O | 14.8 µM (active) | 
CCC(CC)[C@H](NC(C)=O)[C@@H]1[C@H](O)[C@@H](C(=O)O)C[C@@H]1N=C(N)N |  | 3.06
OC[C@H]1O[C@@H](n2cnc3c2NC=NC[C@@H]3O)C[C@H]1O |  | -12.4
CCC(=O)O[C@]1(C(=O)CO)CC[C@H]2[C@@H]3CCC4=CC(=O)CC[C@]4(C)[C@@H]3CC[C@@]21C |  | -1.74
CO[C@H]1C(=O)[C@]2(C)[C@@H](OC)C[C@H]3OC[C@@]3(OC(C)=O)[C@H]2[C@H](OC(=O)c2ccccc2)[C@]2(O)C[C@H](OC(=O)[C@H](O)[C@@H](NC(=O)OC(C)(C)C)c3ccccc3)C(C)=C1C2(C)C | 0.001 µM (active) | 
CC(C)OC(=O)CCCC=CC[C@@H]1[C@H](C=C[C@@H](O)COc2cccc(C(F)(F)F)c2)[C@H](O)C[C@@H]1O |  | 0.746
CN(C[C@@H]1COCCO1)S(=O)(=O)Nc1ccc2ccc3ncc(-c4cnn(C)c4)cc3c(=O)c2c1 | 14.8 µM (active) | 
NC1=N[C@@]2(c3cc(NC(=O)c4ccc(F)cn4)ccc3F)COC[C@@H]2CS1 | 0.132 µM (active) | 
CN1[C@@H]2CCC[C@@H]1CC(NC(=O)c1nn(C)c3ccccc13)C2 (stereo not given in full) |  | 1.28
